# Pf growth 96h = Primary qHTS for delayed death inhibitors of the malarial parasite plastid, 96 hour incubation. P. falciparum luciferase reporter growth, 96 h. Potency, µM (doses to about 28.7 µM), without a hit: at the highest dose activity change, negative = inhibition, most hits filed as inhibitors. actives 6.9% (n = 320,000); also: % is scaled to controls: 0 for no effect and ±100 for the full control effect
#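 Delayed-death screen, second-generation endpoint: infected erythrocytes, 2% hematocrit, 0.05% parasitemia final; 96 hours at 37 C, 5% CO2; luciferase detection reagent; luminescence decrease equals reduced growth.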
# Pf growth 48h = Primary qHTS for delayed death inhibitors of the malarial parasite plastid, 48 hour incubation. P. falciparum luciferase growth in erythrocytes, 48 h. Potency, µM (highest dose often 28.7 µM), without a hit: at the highest dose activity change, negative = inhibition, usual class: inhibitors. actives 5.9% (n = 310,000); also: % is scaled to controls: 0 for no effect and ±100 for the full control effect
#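 Compounds are pin-transferred into medium, infected erythrocytes (2% hematocrit, 0.1% parasitemia final) are added, and plates sit one parasite generation at 37 C in 5% CO2. Detection reagent is then added and luminescence measured.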
# Sm TGR inh = qHTS Assay for the Inhibitors of Schistosoma Mansoni Peroxiredoxins; Schistosoma mansoni thioredoxin glutathione reductase (TGR), Q962Y6; purified TGR, DTNB reduction, TNB absorbance 405 nm; Potency, µM (titrated, usually from 114 µM), for inactives: at the top dose activity change, negative = inhibition, most hits filed as inhibitors; actives 3% (n = 360,000); AID 485364, 2010; also: % is scaled to controls: 0 for no effect and ±100 for the full control effect; nearly all actives have a fitted effect of over 60% in size
#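 First, TGR (20 nM dispensed) and NADPH were mixed with compound. Second, a 15 min room-temperature incubation followed. Third, further NADPH and then DTNB were added to start the reaction. Finally, TNB absorbance was monitored kinetically.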
# SARS PLP yeast = qHTS of Yeast-based Assay for SARS-CoV PLP. S. cerevisiae expressing SARS-CoV PLpro, growth rescue. Potency, µM (titrated, usually from 32.9 µM), inactives show at the highest dose activity, positive = growth rescue, hits mostly activators. actives 0.19% (n = 330,000); calls by dose curve; also: 0% is about no effect; nearly all actives have a fitted effect of over 55% in size
# An asterisk follows results filed as active; ? = inconclusive; / = not tested or not shown; [ ] = another dose, or the depositor's remark. Most compounds without a hit are left out; they make up all but 12% or so of the library. Unless noted, calls follow the shape of the dose curve; as a rule, active = well fitted curve in the direction sought with a large enough effect; inconclusive = small, poorly fitted or top-dose-only effect, or another doubt; inactive = no such curve, though single readings can be large; an effect the other way counts as inactive or inconclusive. Potency is read from the fitted curve at half-maximal effect.
SMILES,Pf growth 96h,Pf growth 48h,Sm TGR inh,SARS PLP yeast
Cc1cccc(N2CCN(C(=O)[C@H](C)N3C(=O)C4CC=CCC4C3=O)CC2)c1C (stereo partly specified),/,/,/,0%
CCOc1ccccc1CNC(=O)CCCN1C(=O)c2cccnc2Oc2ccc(Cl)cc21,/,/,1%,/
CCn1nnc2cc(C(=O)NCC(c3ccccc3OC)N(C)C)ccc21 (stereo unspecified),-14%,-26%,?,0%
COc1cccc(CN2CCC(n3nccc3NC(=O)CCCc3ccccc3)CC2)c1O,-25%,?,8.9µM*,-9%
NC12CC3CC(C1)CC(O)(C3)C2,10µM*,15%,-5%,1%
COc1ccc(S(=O)(=O)NCC2CCCN(C(=O)CCC(F)(F)F)C2)cc1 (stereo unspecified),119%,-16%,-23%,0%
CCC(O)(C(=O)Nc1ccccc1C(F)(F)F)c1ccccc1OC (stereo unspecified),-33%,?,-14%,-1%
O=C(Nc1ccc(Cl)cc1)C1CCC(=O)N1Cc1ccccc1Cl (stereo unspecified),4.7µM*,9.3µM*,11%,7%
COc1ccc(NC(=O)c2cccc(NC(=O)c3ccccc3)c2)c(OC)c1,10µM*,-25%,-5%,2%
CCC(C)n1ncn(-c2ccc(N3CCN(c4ccc(O)cc4)CC3)cc2)c1=O (stereo unspecified),-60%,3%,-18%,1%
C=CCn1c(SCC(C)=O)nc2scc(-c3ccc(C)o3)c2c1=O,14%,143%,16µM*,/
CCOc1ccc(-c2nc(CSCC(=O)NCC3CCCO3)c(C)o2)cc1 (stereo unspecified),13µM*,43%,-32%,3%
COc1ccc(NC(=O)COC(=O)c2cc(C)oc2C)c([N+](=O)[O-])c1,-26%,-28%,?,9%
COc1cc(CNS(=O)(=O)c2ccc3c(c2)CC(C)N3C(C)=O)cc(OC)c1OC (stereo unspecified),5.9µM*,?,0%,-1%
O=[N+]([O-])c1c(Nc2ccccn2)cc(Cl)c2nonc12,13%,-2%,0.89µM*,-19%
O=C(c1ccc2c(c1)N(Cc1ccccc1)C(=O)c1ccccc1S2(=O)=O)N1CCOCC1,/,/,5%,/
O=C(c1cccc(Cl)c1)c1nn(-c2ccccc2)c(=O)cc1C(F)(F)F,13µM*,?,-3%,-6%
O=[N+]([O-])c1ccc(Cl)c(-c2ccc(/C=N/c3c(-c4ccco4)nc4ccccn34)o2)c1,-2%,25%,-7%,7%
CCOC(=O)C1=C(C)C2C3C(=O)N(c4cc(C)ccc4C)C(=O)C3C1(C)C1C(=O)N(c3cc(C)ccc3C)C(=O)C21 (stereo unspecified),?,13µM*,-2%,-4%
CC1CCN(C(=O)c2cc3c(=O)n4ccccc4nc3s2)CC1,?,39%,0%,-1%
CC(=O)c1c(C(C)=O)c(C)n(Cc2ccc(Cl)cc2)c1C,1.5µM*,/,-20%,-1%
O=C(CCNS(=O)(=O)c1ccc(Br)s1)NC1CCCC1,10µM*,?,2%,1%
C=CCN1C(=O)N/C(=C/c2ccc(C)o2)C1=O,0%,22%,32µM*,-7%
Cc1cc(C)c2[nH]c(=O)c(C(c3nnnn3C(C)(C)C)N(Cc3ccco3)CC3CCCO3)cc2c1 (stereo unspecified),1.9µM*,/,45µM*,8%
CCOc1cccc(CN(C)CC2CCCN(CCc3ccc(Cl)cc3)C2)c1O (stereo unspecified),1.5µM*,3.7µM*,-43%,0%
SMILES,Pf growth 96h,Pf growth 48h,Sm TGR inh,SARS PLP yeast
COc1ccc(S(=O)(=O)Nc2cccc(-c3ccc(N4CCCC4)nn3)c2)cc1F,/,/,8%,/
Cc1cc(C)c(C)c(S(=O)(=O)NC(C(=O)NCCc2ccco2)C(C)C)c1C (stereo unspecified),?,?,?,-10%
COc1ccc(N(C)C(=O)c2cc3c(s2)-c2ccccc2OC3)cc1,/,/,8%,/
COCCn1c(=S)[nH]c2cc(C(=O)N3CCCC(C)C3)ccc2c1=O (stereo unspecified),?,18%,-6%,3%
COC1C(OC(=O)/C=C/C=C/C=C/C=C/C(=O)O)CCC2(CO2)C1C1(C)OC1CC=C(C)C (stereo unspecified),?,0.0038µM*,/,/
O=C(NCCCCc1ccccc1)C12CN(Cc3ccccc3)CC1C(c1cccc([N+](=O)[O-])c1)=NO2 (stereo unspecified),?,4.7µM*,29%,?
O=[N+]([O-])c1ccc(O)c(-c2ccnc3cc(-c4ccccc4)nn23)c1,/,/,-5%,/
COc1ccc(C)cc1NC(=O)c1cc(S(=O)(=O)N2CCc3ccccc3C2)ccc1F,/,/,11%,/
Cc1ccc(-c2nnn(CC(=O)N(CC(=O)NC3CCCC3)c3ccc(F)c(Cl)c3)n2)o1,13µM*,9.3µM*,-3%,-3%
COc1ccc(CNC(=O)c2cc3c(=O)n4cccc(C)c4nc3n(CC3CCCO3)c2=N)cc1 (stereo unspecified),5.2µM*,?,-15%,0%
O=C(Cn1ncc2c(=O)oc3ccccc3c21)NCC1COc2ccccc2O1 (stereo unspecified),1.9µM*,/,3%,2%
CCCCNC(=O)c1ccc2c(=O)n(Cc3ccc(OC)cc3)c(=O)[nH]c2c1,/,/,0%,/
CCOc1cc(C(=O)N2CCN(C/C=C/c3ccccc3)CC2)cc(OCC)c1OCC,5.2µM*,/,-6%,4%
CCOc1ccc(CCNC(=O)C(CC)n2nc(C)c3c(C)n(-c4ccccc4)nc3c2=O)cc1 (stereo unspecified),/,/,8%,/
CCCN(CC(=O)Nc1ccccc1C)C(=O)COc1ccc2c(c1)CCC2,-3%,?,-14%,-10%
O=C(CSc1n[nH]c(-c2ccccc2Cl)n1)NCc1ccc(F)cc1,/,/,-1%,/
CC(CCc1ccco1)N(C)S(=O)(=O)c1csc(C(N)=O)c1 (stereo unspecified),?,?,-8%,0%
CN(C)S(=O)(=O)c1cc(NC(=O)c2ccc(-n3ccnc3)c([N+](=O)[O-])c2)ccc1Cl,?,8.3µM*,-1%,-9%
COc1ccc(CCNC(=O)c2cc(Sc3cccc(Cl)c3)nc3ccccc23)cc1OC,/,/,2%,/
COc1ccc(C(=O)OCC(=O)Nc2c(C)n(C)n(-c3ccccc3)c2=O)cc1,/,/,/,2%
CC(=O)NC1(c2ccccc2)CCN(Cc2nnnn2C(C)(C)C)CC1,12µM*,5%,14%,-4%
Nc1nnc(SCC(=O)OCC(=O)NC23CC4CC(CC(C4)C2)C3)s1,-2%,13µM*,-5%,-2%
O=C(COC(=O)C1CC(=O)N(CCc2ccccc2)C1)c1ccc[nH]1 (stereo unspecified),-1%,-2%,-2%,1%

# Assay outcomes as filed in PubChem.
